eIF4E-4G inh: eIF4E/eIF4G interaction inhibition in translation initiation; P63073+Q04637; TR-FRET eIF4E-eIF4GI(517-606) binding, 2 h; inhibition, % at 21.7 µM; 0.37% of 220,000 active;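 active means inhibition above about 30%, limit read from the data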;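 further: 0% = full FRET control wells and 100% = background wells lacking eIF4GI fragment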
PABP polyA inh: blocks human PABP binding to poly(A) RNA. P11940. fluorescence polarization. calls only at 35 µM. 1% of 290,000 active. AID 2014;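 further: calls also rest on retests at 20 µM and on dose response follow-up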
PERK inh: human PERK inhibition, primary cell-based screen; inhibition, % at 5.6 µM; 0.17% of 220,000 active; CHO PERK-DD fusion, SEAP luminescence translation reporter;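 active means inhibition above the mean inhibition of all tested compounds plus 3 SD, set separately per screening campaign, cut at about 2.9% in these data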;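 further: PERK kinase domain activated by AP20187 dimerizer at 100 nM; 0% = DMSO with dimerizer and 100% = rapamycin at 8.4 µM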
PABP1 MLLE inh: inhibitors of microRNA-mediated deadenylation, human PABP1 MLLE binding; inhibition, % at 20 µM; AID 588489; P11940; 0.36% of 360,000 active; GST-MLLE / FITC-PAM2 fluorescence polarization; in the data active means inhibition above about 35%, passing the limit was not always enough;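 further: plate controls were DMSO wells with GST-MLLE for no effect and wells lacking GST-MLLE protein for full effect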
eIF4H inh: inhibitors of RNA binding by human eIF4H. Q15056. eIF4H fluorescence polarization binding assay. 0.94% of 290,000 active. inhibition, % at 35 µM;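 further: calls also rest on retests at 20 µM and on dose response follow-up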
Active calls of the source: *; i = inactive; u = inconclusive; x = no result shown; + = active, no number; [ ] = another dose, or the depositor's remark. Most compounds without a hit are left out; they make up all but 1.6% or so of the library. Unless noted, how the calls were made is not given here.

SMILES	eIF4E-4G inh	PABP polyA inh	PERK inh	PABP1 MLLE inh	eIF4H inh
Cc1cccc(C(=O)NCCC(=O)Nc2nc(C)c(Cc3ccc4c(c3)OCO4)s2)c1	6	+	0	-9	active
CC(=O)N1CCc2cc(N=NC3=C(O)CCCC3=O)ccc21	1	+	1	-66	54*
O=C(/C=C/c1ccco1)NC(=S)Nc1ccccc1N1CCOCC1	3	i	-1	22	0
COc1cccc(NC(=O)COc2ccc(N3CC(C(=O)NCC(C)C)CC3=O)cc2)c1 (centres undefined)	72*	i	0	-4	-10
C[N+](C)(C)CCN(Cc1ccc(Cl)cc1)c1ccccn1	-4	+	0	-131	-2
O=C1c2cc(Br)ccc2N(Cc2ccc(Br)cc2)S(=O)(=O)C1c1cc(Cl)c(Cl)cc1[N+](=O)[O-] (centres undefined)	x	x	x	20	x
COC(=O)c1cc(=O)n(CCc2ccc(OC)cc2)c(=Nc2ccc(F)c(Cl)c2)s1	-1	i	1	5	5
Cc1cc(O)c(/C=N/c2ccccn2)c(=O)o1	2	i	1	1	89
COc1ccc(-c2noc(CSc3nc4ccccc4c(=O)n3-c3ccccc3)n2)cc1OC	-14	i	1	-1	-8
COc1ccc(O)c(-c2cc(C(F)(F)C(F)F)nc(-c3ccccc3)n2)c1	0	i	1	-7	1
O=C(c1ccccc1NS(=O)(=O)c1ccc(F)cc1F)N1CCCCC1	x	x	x	-13	x
COc1cc(C(=O)NCC(c2ccco2)N2CCCC2)ccc1OCc1ccc(Cl)cc1Cl (centres undefined)	x	x	x	6	x
C/C(=N\NC(=O)Cc1csc(N2CCOCC2)n1)c1ccccc1	-6	i	0	13	4
O=C(Nc1nc(-c2ccncc2)cs1)c1ccco1	-15	i	1	-17	84*
CCOC(=O)c1sc(N)c(C#N)c1CSc1nc2ccc(C)cc2[nH]1	-7	i	-1	-120	-10
O=C(Nc1cccc(N=Cc2cc(Cl)cc(Br)c2O)c1)c1ccco1	4	i	0	1	86
O=S(=O)(Nc1ccccc1N1CCCCC1)c1ccc(F)cc1	0	i	3.2*	-21	4
Cc1ccc(N(CC(=O)NC2CCCCC2)C(=O)CCCC(=O)Nc2ccccn2)cc1	x	+	x	0	79*
O=C(Cc1cccs1)Nc1ccc(S(=O)(=O)Nc2ncccn2)cc1	10	+	0	-32	61*
CC(=O)Nc1ccc(S(=O)(=O)NNC(=O)c2ccc(S(=O)(=O)N3CCCCC3)cc2)cc1	5	i	1	-2	-5
CN(C(=O)CSc1ccc2c(c1)OCCO2)c1ccccc1	x	x	x	24	x
O=C(N/N=C/C=C/c1ccccc1[N+](=O)[O-])c1cccs1	4	i	1	-17	-9
CCN1C(=O)/C(=C\c2ccc(-c3ccc([N+](=O)[O-])cc3OC)o2)SC1=Nc1cccc(C(=O)O)c1	64*	u	0	16	u
O=C(Nc1ccccc1N1CCOCC1)c1cc(-c2ccco2)nc2ccccc12	5	i	-1	8	82*
O=C1CCNc2cc3ccccc3cc21	-4	+	0	24	82*
SMILES	eIF4E-4G inh	PABP polyA inh	PERK inh	PABP1 MLLE inh	eIF4H inh
O=C(CNC(=O)c1cccs1)N/N=C/c1ccc(O)cc1O	2	i	0	-6	30
CCOC(=O)c1csc(NC(=O)CSc2nnnn2-c2ccc(OC)cc2)n1	3	i	1	0	-5
CCN(CC)c1ccc(NC(=O)CSc2nc(C)cc(=O)[nH]2)cc1	4	i	x	10	-8
CC(C)NC(=O)c1sc2nc3c(c(-c4cccs4)c2c1N)CN(C)CC3	-1	i	0	66	127
O=C1C(Br)=Cc2cccc3cccc1c23	-8	u	0	83	u
CC(C)(C)c1c(Cl)c(O)c(-c2ccccc2)c(=O)n1-c1ccccc1	33*	i	2	-16	-13
Cc1cccc(OCC(=O)N2CCOCC2)c1	1	+	0	1	8.3*
N#Cc1c(-c2ccco2)ccn(Cc2ccc(F)cc2)c1=O	-2	i	0	-27	-4
Cc1cc(/C=C2/C(=O)NN(c3ccccc3)C2=O)c(C)n1-c1cccc(O)c1	3	i	1	-7	62*
Cc1ccc(C)c(N2CCN(C(=O)c3ccc4nc(-c5ccco5)c(-c5ccco5)nc4c3)CC2)c1	2	i	0	26	86*
CC(=O)Nc1ccc2nc(CN3CCC(CO)(CCc4ccccc4)CC3)ccc2c1	1	i	-1	-7	-1
CCNc1cc2n(c(=O)n1)CCc1cc(OC)c(OC)cc1-2	-5	i	1	5	-2
Cc1ccccc1N(CC(=O)NCc1ccccc1)C(=O)CCC(=O)Nc1nccs1	x	i	x	2	-8
Cc1ccc2cc(C)c3nnc(SCc4ccc(C(=O)O)cc4)n3c2c1C	97*	i	1	-67	0
O=C(COC(=O)Cc1ccc(F)cc1)NCc1ccco1	8	+	0	-12	93*
CCOc1cc(C2c3c(n[nH]c3C)C(=O)N2c2ccc(C)cc2)ccc1O (centres undefined)	65*	i	0	8	-8
Cc1c(C(=O)N2CCOCC2)sc(NC(=O)CCl)c1C#N	x	i	x	-9	4
CCCCC1=CC2=CC(=O)C(C)(OC(=O)CC)C(=O)C2=CN1CCc1ccc(Br)cc1 (centres undefined)	-3	i	x	-12	3
O=C(CN1CCOCC1)N/N=C/c1ccc(-c2ccc(C(=O)O)cc2)o1	2	+	1	-132	25
O=C(CSc1nnc(-c2ccco2)o1)c1ccccc1	-4	i	1	15	14
N#Cc1ccc(CSc2nnc(NC(=O)c3ccc4ncsc4c3)s2)cc1	75*	i	0	-7	-3
CC(NC(=O)COC(=O)c1c[nH]c2ccccc12)c1ccccc1 (centres undefined)	x	x	x	-10	x
CC1(C(=O)NNC(=O)c2ccc(=O)oc2)CC1Br (centres undefined)	0	+	0	-7	82
O=C(O/N=C1\C(=O)N(c2ccccc2)c2ccccc21)C1CC1	1	i	0	-2	+
CCOC(=O)C1CCN(C(=O)COc2ccc3c(C)cc(=O)oc3c2)CC1	x	x	x	0	x
COC(=O)c1c(-c2ccccc2)nn(-c2ccccc2)c1C(=O)OC	x	i	x	-3	5
c1coc(-c2nc(-c3ccco3)c(-c3ccco3)nc2-c2ccco2)c1	1	+	1	10	85*
CS(=O)(=O)c1ccc(C(=O)Nc2ccc(N3CCCC3)cc2)c(Cl)c1	8	+	1	0	82*

Assay outcomes (PubChem)
